This is an account of results in publication PMC5540273 (PLoS ONE, 2017).
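Note: KINOMEscan kinase panel screen.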

For the assay, the system named is T1, CTK.
T1 construct: gene MATK
The following applies: concentration: 1 μM, replicates: in singlicate; n = 1.
For the molecule `Cc1ccc(C)c(NC(=O)NC2CCN(c3ccnc(Nc4ccc(F)cc4)n3)C2)c1` (stereo not shown) [GSK1379720], the “%Inh” value is listed as 0%.
With `Cl.Cl.NCC(NC(=O)c1cc(-c2ccccc2)c(-c2ccnc3[nH]ccc23)s1)c1ccccc1` (stereo not shown) [GSK1321561], the “%Inh” value is given as 0%.
Turning to `CN(C)Cc1ccc(-c2ccc3c(Nc4ccc(Oc5ccccn5)cc4)ccnc3c2)o1` [GW567148], the “%Inh” value came to 16%.
The result for `COc1cccc(C(=O)Nc2cccc(Oc3ccc4nc(NC(=O)C5CC5)cn4n3)c2)c1` reads 0%; that for `CNC(=O)c1ccccc1Nc1nc(Nc2ccc(N3CCOCC3)cc2)ncc1Cl.Cl` [GSK1576028], 34%.
Then `C[C@@H]1CC[C@@H](C(=O)Nc2ccccc2)CN1c1cc(-c2ccc3c(N)n[nH]c3c2)nc(N)n1` [GSK2286062], with 0%; and `Cn1cc(-c2ccc3c(c2)CCN3C(=O)Cc2cccc(Cl)c2)c2c(N)ncnc21` [GSK2606590], with 0%; and `FC(F)(F)c1ccc(/C=C/c2cncnc2Nc2ccc3[nH]c(Cc4ccccc4)nc3c2)cc1` [GW709199], with 0%.
For `COc1cccc(NC(=O)NC2CCN(c3ccnc(Nc4cc(OC)c(OC)c(OC)c4)n3)C2)c1` (stereo not shown) [GSK1379763], the “%Inh” value was 0%.
With `Fc1ccc(-c2ncn(C3CCNCC3)c2-c2ccnc(Oc3ccc(-c4ccccc4)cc3)n2)cc1` [SB-245391], the “%Inh” value was 37%.
Take `Oc1cc(Nc2ccnc3cc(I)ccc23)ccc1F` [GW552771]: the “%Inh” value came out at 6%.
`COC(=O)Nc1nc2ccc(Oc3ccc(NC(=O)Nc4cc(C(F)(F)F)ccc4F)cc3)cc2n1C.Cl` [GW692089]: the “%Inh” value was 0%.
`CC(=O)N1CCN(c2ccc(Nc3nccc(-c4sc(C(C)C)nc4-c4cccc(NS(=O)(=O)c5cccc(Cl)c5)c4)n3)cn2)CC1` [GSK1660437]: the “%Inh” value came to 27%.
Then `Cl.Cl.NCC(C(=O)Nc1cc(Br)c(-c2ccnc3[nH]ccc23)s1)c1ccccc1` (stereo not shown) [GSK1269851], with 7%; and `CC(C)(C)c1ccc2nccc(Nc3cccc(O)c3)c2c1` [GW856795], with 0%.
On to `NCCCC(NC(=O)c1cc(Br)c(-c2ccnc3[nH]ccc23)s1)c1ccccc1.O=C(O)C(F)(F)F.O=C(O)C(F)(F)F` (stereo not shown) [GSK1287544], for which the “%Inh” value is recorded as 0%.
Then `Cl.c1ccc(-c2ccc3c(Nc4ccc5[nH]ncc5c4)ccnc3c2)nc1` [GW440137], with 0%; and `c1ccc(Oc2ccc(Nc3ccnc4cc(-c5ccc(CNCCN6CCOCC6)o5)ccc34)cc2)nc1` [GW567145], with 0%; and `O=C(Nc1cccc(Oc2ccc3nc(NC(=O)C4CC4)cn3n2)c1)c1ccccc1C(F)(F)F`, with 0%.
On to `CC(C)c1nc(-c2cccc(NS(=O)(=O)c3c(F)cccc3F)c2F)c(-c2ccnc(Nc3ccc(N4CCOCC4)nc3)n2)s1` [GSK2008607], for which the “%Inh” value is recorded as 55%.
In the case of `Nc1ncc(-c2cccnc2)c2scc(-c3ccc4c(c3)CCN4C(=O)Cc3ccccc3)c12` [GSK683281], the “%Inh” value was determined as 9%.
Consider `Cn1cc(-c2ccc3c(c2)CCN3C(=O)Cc2cccc(F)c2)c2c(N)ncnc21` [GSK2603358], for which the “%Inh” value was determined as 0%.
On to `Cl.NC(=O)c1cccc(Nc2nccc(Nc3ccc(Oc4c(Cl)cccc4Cl)c(Cl)c3)n2)c1` [GW659009], for which the “%Inh” value is given as 34%.
On to `COCCOCCOc1cc2ncc3c4ccc(C#N)cc4[nH]c3c2cc1OC`, for which the “%Inh” value worked out at 0%.
`COc1cccc(-c2ccc3c(NC(=O)C4CC4)n[nH]c3n2)c1` [SB-710903]: the “%Inh” value turned out to be 0%.
Take `Nc1ncc(-c2ccc3nccc(-c4ccncc4)c3c2)cc1S(=O)(=O)N1CCOCC1` [GSK1627798]: the “%Inh” value was determined as 0%.
The result for `Cc1ccc(C(=O)N2CC[C@@H](O)C2)cc1-n1c(C)cc(OCc2ccc(F)cc2F)c(Br)c1=O` reads 0%.
Regarding `O=C(O)C(F)(F)F.O=C(O)C(F)(F)F.O=c1[nH]ccc2nc(N[C@@H]3CCCNC3)nc(Nc3ccc(S(=O)(=O)N4CCOCC4)cc3)c12` [GSK2177277], the “%Inh” value came out at 69%.
On to `COc1cc(Nc2nccc(-c3c(-c4cccc(NC(=O)c5c(F)cccc5F)c4)nn4ncccc34)n2)cc(OC)c1OC` [GSK327238], for which the “%Inh” value is reported as 14%.
For the molecule `COc1cccc(C2=C(Nc3ccc(Cl)c(C(=O)O)c3)C(=O)NC2=O)c1` [SB-390769], the “%Inh” value came out at 95.9%.
For the molecule `Cc1ccc(C(=O)Nc2ccc(Nc3ccnc4cc(-c5nccs5)ccc34)cc2O)cc1.Cl` [GW494702], the “%Inh” value is reported as 8%.
Regarding `CCn1c(-c2nonc2N)nc2c(C#CC(C)(C)O)nc(OC[C@H](N)c3ccccc3)cc21` [GSK943949], the “%Inh” value is recorded as 11%.
`COC(=O)Nc1nc2cc(Oc3ccc(NC(=O)Nc4cc(C(F)(F)F)ccc4F)cn3)ccc2[nH]1.Cl.Cl` [GW681170]: the “%Inh” value is 0%.
In the case of `Cl.Cl.NCC(NCc1ccc(-c2ccnc3[nH]ccc23)s1)c1ccccc1` (stereo not shown) [GSK1321565], the “%Inh” value worked out at 0%.
For the molecule `O=c1[nH]cc(-c2ccc(N3CCOCC3)cc2)c2sc(-c3cn[nH]c3)cc12` [GSK2276055], the “%Inh” value is 0%.
Take `c1ccc(-c2cnc3nccnn23)cc1` [AH20685]: the “%Inh” value worked out at 0%.
In the case of `COc1cc(Nc2nccc(-c3c(-c4cccc(NC(=O)c5c(F)cccc5F)c4)nn4ccccc34)n2)cc(OC)c1OC` [GSK323521], the “%Inh” value is on record as 0%.
